Results reported in the supplement of paper PMC10849652.
Targets with a hit are over-represented here; the source holds about 8,800 in all. About 0.5% of all pairs of compound and target were hits.

Columns and labels:
Test in all cases: log2 fold change, soluble protein after heating vs DMSO (PISA); higher = thermal stabilisation; K562 lysate, 10 uM; active = over 0.2 and 3.5 SD of the protein, either way, in both replicates (recomputed)
ralimetinib = compound: CC(C)(C)Cn1c(N)nc2ccc(-c3[nH]c(C(C)(C)C)nc3-c3ccc(F)cc3)nc21 [ralimetinib]
Outline: (§1)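 The values are log-two fold changes in thermal stability compared with solvent controls and come from duplicates. They were obtained by TMTpro 16plex LC-MS/MS, with channel sums equalised, on the supernatant after 21,000xg for 90 min. That supernatant came from crude K562 extract at 1 mg/mL protein treated with 10 μM compound for 30 min, heated for 3 min across 48°C-58°C, pooled and brought to 0.5% NP-40 at 4°C.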

[1] = compound: CC(C)(O)CC(=O)NCCn1ccc2ncnc(Nc3ccc(Oc4cccc(C(F)(F)F)c4)c(Cl)c3)c21
Outline: as §1

[2] = compound: CC(C)C1=C2N=C(C=C(N2N=C1)NCC3=CC=CC=C3)NCCCCCCN
Outline: as §1

[3] = compound: CC1=C(C2=C(C=C1)C(=O)C3=CC=CC=C3N2CCCN)C
Outline: as §1

[4] = compound: CC1=C(C=C(C=C1)NC(=O)C2=CC(=CC=C2)C(C)(C)C#N)NC3=CC4=C(C=C3)N=CN(C4=O)C
Outline: as §1

[5] = compound: CC1=C(C=C(C=C1)NC(=O)C2=CC(=CC=C2)N(C)C)NC(=O)C3=CC=C(C=C3)O
Outline: as §1

ibrutinib = compound: C=CC(=O)N1CCC[C@@H](n2nc(-c3ccc(Oc4ccccc4)cc3)c3c(N)ncnc32)C1 [ibrutinib]
Outline: as §1

[6] = compound: CC(=O)c1cnc2ccc(-c3cc(Cl)c(O)c(Cl)c3)nc2c1N[C@H]1CC[C@H](CN(C)C)CC1
Outline: as §1

[7] = compound: CC1=C(C(CC(=O)N1)C2=CC=C(C=C2)C(F)(F)F)C(=O)NC3=C(C=C4C(=C3)C=NN4)F
Outline: as §1

[8] = compound: CC1=CC=C(C=C1)SC2=C3C=C(SC3=CN=C2)C(=O)N
Outline: as §1

Measured: log2 fold change

MYBL2 (UniProt P10244)
Chain of UniProt P10244 (P10244 whole entry, looked up): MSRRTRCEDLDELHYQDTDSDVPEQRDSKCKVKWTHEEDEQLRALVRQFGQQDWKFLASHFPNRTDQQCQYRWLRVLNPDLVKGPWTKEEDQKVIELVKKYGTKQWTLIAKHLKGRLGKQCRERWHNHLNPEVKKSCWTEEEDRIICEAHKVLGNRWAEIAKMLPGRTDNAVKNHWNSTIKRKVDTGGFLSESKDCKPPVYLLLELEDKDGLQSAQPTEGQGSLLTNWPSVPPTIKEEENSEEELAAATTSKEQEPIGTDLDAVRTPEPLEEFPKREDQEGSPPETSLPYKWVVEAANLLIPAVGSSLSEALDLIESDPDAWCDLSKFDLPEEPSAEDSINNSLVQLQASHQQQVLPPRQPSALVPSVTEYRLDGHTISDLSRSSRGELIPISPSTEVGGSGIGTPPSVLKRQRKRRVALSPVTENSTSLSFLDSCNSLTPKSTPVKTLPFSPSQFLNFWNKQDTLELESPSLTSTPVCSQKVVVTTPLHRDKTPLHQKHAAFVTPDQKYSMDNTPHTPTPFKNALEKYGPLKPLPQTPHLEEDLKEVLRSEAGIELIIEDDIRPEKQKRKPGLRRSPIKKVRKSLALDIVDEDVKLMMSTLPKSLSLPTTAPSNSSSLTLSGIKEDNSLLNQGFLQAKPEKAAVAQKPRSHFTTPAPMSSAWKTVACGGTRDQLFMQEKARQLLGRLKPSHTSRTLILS
inactive: ralimetinib 0 | [1] 0.02 | [2] -0.008 | [3] 0.057 | [4] 0.048 | [5] -0.013

PANK2 (UniProt Q9BZ23)
Chain of UniProt Q9BZ23 (Q9BZ23 whole entry, looked up): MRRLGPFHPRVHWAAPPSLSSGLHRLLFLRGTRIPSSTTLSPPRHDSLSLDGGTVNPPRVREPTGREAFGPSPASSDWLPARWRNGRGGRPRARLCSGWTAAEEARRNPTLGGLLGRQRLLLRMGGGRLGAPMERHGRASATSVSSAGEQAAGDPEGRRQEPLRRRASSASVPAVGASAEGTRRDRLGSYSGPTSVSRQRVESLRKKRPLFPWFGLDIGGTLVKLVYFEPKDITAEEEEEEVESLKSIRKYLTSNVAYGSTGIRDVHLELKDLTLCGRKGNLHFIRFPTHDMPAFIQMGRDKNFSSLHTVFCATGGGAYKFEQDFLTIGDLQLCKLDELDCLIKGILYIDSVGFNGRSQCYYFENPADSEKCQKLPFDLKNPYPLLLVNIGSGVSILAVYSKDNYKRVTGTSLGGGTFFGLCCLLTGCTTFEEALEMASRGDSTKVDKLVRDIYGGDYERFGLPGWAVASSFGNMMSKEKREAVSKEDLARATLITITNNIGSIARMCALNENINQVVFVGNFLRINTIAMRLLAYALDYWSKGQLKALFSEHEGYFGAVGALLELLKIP
inactive: ibrutinib -0.056 | [6] 0.001 | ralimetinib -0.069 | [1] -0.047 | [7] -0.073 | [3] -0.126 | [4] -0.046 | [5] -0.002 | [8] 0.023

MT-ATP8 (UniProt P03928)
Chain of UniProt P03928 (P03928 whole entry, looked up): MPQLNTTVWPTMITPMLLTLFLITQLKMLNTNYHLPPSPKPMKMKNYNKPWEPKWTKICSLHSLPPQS
inactive: ibrutinib -0.035 | [6] -0.052 | ralimetinib 0.005 | [1] -0.109 | [2] -0.087 | [7] -0.082 | [4] 0.153 | [5] 0.047 | [8] 0.104

NR2C2 isoform 2 (UniProt P49116)
inactive: ibrutinib 0.069 | [6] -0.081 | ralimetinib 0.014 | [1] 0 | [2] -0.03 | [3] -0.064 | [4] 0.044 | [5] -0.019 | [8] -0.086

NUMB isoform 2 (UniProt P49757)
inactive: ralimetinib 0.059 | [1] 0.12 | [7] 0.154 | [3] -0.245 | [5] -0.062

NUDT5 (UniProt C9JYY9)
inactive: [2] -0.111 | [7] -0.05

NUB1 isoform 2 (UniProt Q9Y5A7)
inactive: [4] 0.075

NSA2 (UniProt O95478)
inactive: ibrutinib 0.154 | [6] 0.068 | ralimetinib 0.012 | [1] 0.082 | [2] 0.01 | [7] -0.043 | [3] 0.223 | [5] -0.155 | [8] -0.027

NOCT (UniProt Q9UK39)
inactive: [6] 0.001 | ralimetinib 0.068 | [1] -0.06 | [2] 0.014 | [7] 0.004 | [3] 0.114 | [4] -0.012 | [5] -0.066 | [8] 0.064

MXRA7 (UniProt P84157)
Chain of UniProt P84157 (P84157 whole entry, looked up): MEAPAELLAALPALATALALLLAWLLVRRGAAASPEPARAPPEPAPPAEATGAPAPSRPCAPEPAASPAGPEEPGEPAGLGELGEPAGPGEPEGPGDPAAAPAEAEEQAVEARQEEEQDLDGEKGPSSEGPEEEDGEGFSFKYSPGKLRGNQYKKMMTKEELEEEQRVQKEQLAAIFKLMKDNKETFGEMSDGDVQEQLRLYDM
inactive: [6] -0.234 | ralimetinib 0.108 | [1] 0.027 | [2] -0.057 | [7] -0.074 | [3] 0.024 | [4] 0.021 | [5] 0.045 | [8] -0.023

PAXBP1 (UniProt Q9Y5B6)
inactive: ibrutinib -0.004 | [6] 0.019 | ralimetinib 0.027 | [1] -0.015 | [2] 0.006 | [7] -0.024 | [3] 0.007 | [4] -0.007 | [5] 0.077 | [8] 0.032

OSBPL1A (UniProt Q9BXW6)
inactive: ibrutinib 0.019 | [6] -0.002 | [2] 0.116 | [7] 0.152 | [3] -0.069 | [4] 0.012 | [8] -0.028

MYLK (UniProt Q15746)
Chain of UniProt Q15746 (Q15746 whole entry, looked up): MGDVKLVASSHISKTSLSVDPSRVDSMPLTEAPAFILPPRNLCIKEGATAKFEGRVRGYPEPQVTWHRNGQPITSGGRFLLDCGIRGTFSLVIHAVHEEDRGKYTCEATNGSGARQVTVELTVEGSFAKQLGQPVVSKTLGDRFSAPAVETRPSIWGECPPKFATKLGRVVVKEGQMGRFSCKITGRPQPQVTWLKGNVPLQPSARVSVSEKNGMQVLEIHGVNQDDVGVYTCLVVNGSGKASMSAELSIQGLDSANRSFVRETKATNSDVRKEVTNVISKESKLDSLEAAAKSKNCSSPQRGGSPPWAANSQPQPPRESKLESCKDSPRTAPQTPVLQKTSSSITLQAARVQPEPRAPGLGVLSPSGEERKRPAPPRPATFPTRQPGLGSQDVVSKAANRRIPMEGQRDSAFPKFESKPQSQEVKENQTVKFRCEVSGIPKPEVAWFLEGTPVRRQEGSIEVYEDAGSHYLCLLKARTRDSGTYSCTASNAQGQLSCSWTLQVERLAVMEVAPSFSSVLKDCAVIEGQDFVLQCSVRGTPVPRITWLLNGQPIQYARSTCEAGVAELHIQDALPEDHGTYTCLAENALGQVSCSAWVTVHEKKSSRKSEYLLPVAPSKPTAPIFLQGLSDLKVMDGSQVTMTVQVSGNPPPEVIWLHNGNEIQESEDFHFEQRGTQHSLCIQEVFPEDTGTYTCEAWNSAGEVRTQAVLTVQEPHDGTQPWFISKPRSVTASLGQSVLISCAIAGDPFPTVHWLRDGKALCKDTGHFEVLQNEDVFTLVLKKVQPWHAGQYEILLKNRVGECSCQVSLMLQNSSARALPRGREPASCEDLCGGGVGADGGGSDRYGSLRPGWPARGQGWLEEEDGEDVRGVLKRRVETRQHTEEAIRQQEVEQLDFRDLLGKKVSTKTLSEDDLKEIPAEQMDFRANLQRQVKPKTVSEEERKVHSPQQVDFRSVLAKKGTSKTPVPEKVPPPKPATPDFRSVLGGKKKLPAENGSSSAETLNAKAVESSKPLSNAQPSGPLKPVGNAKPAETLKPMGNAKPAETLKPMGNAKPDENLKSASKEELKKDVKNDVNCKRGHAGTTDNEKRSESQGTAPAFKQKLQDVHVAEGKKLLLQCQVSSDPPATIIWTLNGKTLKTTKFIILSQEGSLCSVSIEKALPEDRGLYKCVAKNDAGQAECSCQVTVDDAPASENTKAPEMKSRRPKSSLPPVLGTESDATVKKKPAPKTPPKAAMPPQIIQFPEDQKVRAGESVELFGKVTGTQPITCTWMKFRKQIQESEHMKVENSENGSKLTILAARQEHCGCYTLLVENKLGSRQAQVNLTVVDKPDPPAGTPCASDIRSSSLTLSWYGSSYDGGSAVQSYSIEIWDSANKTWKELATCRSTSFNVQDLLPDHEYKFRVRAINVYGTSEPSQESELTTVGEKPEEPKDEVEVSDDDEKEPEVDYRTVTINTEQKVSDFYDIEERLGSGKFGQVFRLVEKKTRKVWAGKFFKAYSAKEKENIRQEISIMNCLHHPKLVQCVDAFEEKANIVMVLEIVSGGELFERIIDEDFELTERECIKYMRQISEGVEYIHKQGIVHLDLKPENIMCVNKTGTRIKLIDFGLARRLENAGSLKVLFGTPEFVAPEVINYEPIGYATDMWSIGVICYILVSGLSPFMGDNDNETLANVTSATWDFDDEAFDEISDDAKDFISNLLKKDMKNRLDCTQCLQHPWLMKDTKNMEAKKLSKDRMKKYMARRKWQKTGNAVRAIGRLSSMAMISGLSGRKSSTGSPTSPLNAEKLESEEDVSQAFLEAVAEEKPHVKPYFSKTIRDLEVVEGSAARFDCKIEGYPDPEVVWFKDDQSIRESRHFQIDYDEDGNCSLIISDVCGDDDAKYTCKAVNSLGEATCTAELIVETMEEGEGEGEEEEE
inactive: ibrutinib 0.099 | [6] 0.226 | [7] 0.061 | [4] 0.228 | [8] 0.004

MYH6 (UniProt P13533)
active: ibrutinib 0.793
inactive: [6] -0.017 | ralimetinib 0.045 | [1] -0.157 | [2] 0.01 | [4] 0.047 | [5] -0.081 | [8] -0.172

NEXN (UniProt Q0ZGT2)
inactive: ibrutinib 0.173 | [6] -0.008 | ralimetinib 0.257 | [1] 0.057 | [2] 0.066 | [7] -0.012 | [3] -0.065 | [5] 0.101 | [8] -0.017

MYO10 (UniProt Q9HD67)
inactive: ibrutinib -0.059 | ralimetinib -0.136 | [1] -0.385 | [2] 0.035 | [7] -0.078 | [4] -0.001 | [5] 0.042

NFATC4 isoform 2 (UniProt Q14934)
inactive: ibrutinib -0.053 | [6] -0.075 | [7] -0.067 | [3] -0.057 | [4] 0.125 | [8] -0.063

NDUFAF5 (UniProt Q5TEU4)
Chain of UniProt Q5TEU4 (Q5TEU4 whole entry, looked up): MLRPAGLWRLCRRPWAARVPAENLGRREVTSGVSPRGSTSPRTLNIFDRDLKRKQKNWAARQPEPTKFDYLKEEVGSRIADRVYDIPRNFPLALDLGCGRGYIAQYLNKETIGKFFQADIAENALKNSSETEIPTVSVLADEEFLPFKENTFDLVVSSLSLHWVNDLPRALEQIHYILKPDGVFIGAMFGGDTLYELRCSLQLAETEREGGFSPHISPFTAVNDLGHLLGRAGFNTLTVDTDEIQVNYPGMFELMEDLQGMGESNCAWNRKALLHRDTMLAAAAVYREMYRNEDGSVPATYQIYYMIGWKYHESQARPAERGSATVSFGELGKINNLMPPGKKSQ
inactive: ibrutinib -0.007 | [6] 0.021 | ralimetinib -0.011 | [1] -0.008 | [2] -0.029 | [3] 0.043 | [4] 0.076 | [5] -0.026 | [8] -0.048

PARD3B (UniProt Q8TEW8)
inactive: [2] 0.091 | [3] 0.071

ORC3 (UniProt Q9UBD5)
inactive: [6] 0.161 | [7] -0.007 | [8] 0.03

NFAT5 isoform 4 (UniProt O94916)
inactive: ibrutinib -0.016 | [4] 0.088

NPLOC4 (UniProt I3L3I1)
inactive: ibrutinib -0.022 | [3] -0.169 | [4] 0.447

NSUN7 (UniProt Q8NE18)
Chain of UniProt Q8NE18 (Q8NE18 whole entry, looked up): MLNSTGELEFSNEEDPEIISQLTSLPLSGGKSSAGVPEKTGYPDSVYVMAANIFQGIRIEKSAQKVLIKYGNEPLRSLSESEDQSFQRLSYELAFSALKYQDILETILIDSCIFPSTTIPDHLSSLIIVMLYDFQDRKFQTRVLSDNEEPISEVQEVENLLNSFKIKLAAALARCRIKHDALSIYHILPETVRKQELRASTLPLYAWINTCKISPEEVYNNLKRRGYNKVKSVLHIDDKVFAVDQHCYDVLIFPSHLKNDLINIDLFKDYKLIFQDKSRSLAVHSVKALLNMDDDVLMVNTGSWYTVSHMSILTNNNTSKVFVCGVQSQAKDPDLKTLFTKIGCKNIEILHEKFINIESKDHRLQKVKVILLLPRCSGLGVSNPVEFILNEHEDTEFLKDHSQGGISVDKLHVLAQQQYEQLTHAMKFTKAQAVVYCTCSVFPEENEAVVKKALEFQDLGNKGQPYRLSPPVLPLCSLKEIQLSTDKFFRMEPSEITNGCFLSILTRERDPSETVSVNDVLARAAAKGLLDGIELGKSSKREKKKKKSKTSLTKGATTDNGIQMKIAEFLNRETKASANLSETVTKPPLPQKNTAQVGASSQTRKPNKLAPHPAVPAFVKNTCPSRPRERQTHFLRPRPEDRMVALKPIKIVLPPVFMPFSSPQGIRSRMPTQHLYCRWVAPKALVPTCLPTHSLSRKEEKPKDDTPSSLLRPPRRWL
inactive: ibrutinib 0.076 | [6] -0.025 | ralimetinib 0.168 | [1] -0.137 | [2] 0.042 | [4] 0.102 | [5] -0.009 | [8] -0.017

NAA16 (UniProt Q6N069)
inactive: ibrutinib -0.047 | [6] 0.097 | ralimetinib -0.179 | [1] 0.085 | [7] 0.092 | [3] 0.105 | [5] 0.147 | [8] 0.062

MTHFD1 (UniProt V9GZ32)
inactive: [6] 0.045 | [7] -0.18 | [8] 0.088

MUC5AC (UniProt P98088)
inactive: ralimetinib -0.067 | [1] 0.06 | [7] 1.44 | [5] 0.041

NUB1 (UniProt H7C5N1)
inactive: ralimetinib 0.133 | [1] -0.146 | [5] -0.131

NTMT1 (UniProt S4R338)
inactive: [6] -0.182 | [8] 0.058

NMT1 (UniProt P30419)
inactive: ibrutinib -0.045 | [6] 0.005 | ralimetinib -0.001 | [1] 0.014 | [2] 0.022 | [7] -0.011 | [3] -0.009 | [4] -0.01 | [5] 0.017 | [8] 0.001

PAGE2B (UniProt Q5JRK9)
inactive: [6] -0.049 | ralimetinib -0.024 | [1] -0.032 | [2] -0.054 | [7] 0.023 | [3] 0.044 | [4] -0.003 | [5] 0.238 | [8] 0.022

P2RY1 (UniProt P47900)
inactive: ibrutinib -0.026 | [6] 0.102 | ralimetinib -0.045 | [1] -0.107 | [2] -0.322 | [3] 0.064 | [5] -0.009 | [8] 0.058

PAGE4 (UniProt O60829)
Chain of UniProt O60829 (O60829 whole entry, looked up): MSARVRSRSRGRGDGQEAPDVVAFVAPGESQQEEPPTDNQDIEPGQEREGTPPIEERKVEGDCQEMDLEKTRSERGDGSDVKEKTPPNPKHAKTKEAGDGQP
inactive: ibrutinib 0.056 | [6] -0.029 | ralimetinib 0.028 | [1] -0.077 | [2] 0.072 | [3] -0.014 | [4] 0.04 | [5] 0.078 | [8] 0.004

NUDT6 (UniProt P53370)
inactive: ralimetinib 0.065 | [1] -0.033 | [2] 0.054 | [3] 0.169 | [4] 0.011 | [5] -0.042

PAPOLG (UniProt Q9BWT3)
inactive: ralimetinib 0.01 | [1] -0.071 | [2] -0.19 | [7] -0.089 | [3] 0.012 | [4] -0.028 | [5] -0.092

MYD88 isoform 6 (UniProt Q99836)
Chain of UniProt Q99836 (Q99836 whole entry, looked up): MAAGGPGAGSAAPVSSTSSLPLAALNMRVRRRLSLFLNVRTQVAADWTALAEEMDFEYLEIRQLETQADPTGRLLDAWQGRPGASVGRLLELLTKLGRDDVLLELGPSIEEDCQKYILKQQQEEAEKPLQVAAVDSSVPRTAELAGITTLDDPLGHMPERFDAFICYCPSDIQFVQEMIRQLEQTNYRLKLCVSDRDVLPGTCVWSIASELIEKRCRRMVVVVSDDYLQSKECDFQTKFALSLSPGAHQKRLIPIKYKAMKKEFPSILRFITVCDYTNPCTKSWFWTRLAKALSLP
inactive: ibrutinib 0.044 | [6] 0.003 | ralimetinib 0.022 | [1] 0.005 | [2] 0.024 | [7] 0.002 | [3] -0.028 | [4] -0.009 | [5] -0.024 | [8] -0.029
